HTR5A inv ctr: HTR5A inverse agonists in luminescence cell assay, primary screen, counter-screen for OPRM1-OPRD1 heterodimer inverse agonist project, full-deck HTS; HTR5A cell line, inverse agonism; inhibition, % at 9.3 µM; actives 0.083% (n = 340,000); AID 504634, 2011; in the data active = inhibition mostly above about 23%, no sharp cut-off; inactive = mostly below about 18%;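 also: 0% = cells with DMSO and 100% = no-cell wells with DMSO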
V-ATPase pH: regulators of yeast V-ATPase proton pumping, primary screen, pHLuorin cytosolic pH fluorescence; actives 0.37% (n = 350,000); S. cerevisiae; response, % at 10 µM; in the data active = response mostly above about 7.3%, no sharp cut-off; inactive = mostly below about 5.4%; also: actives read high
MOR-DOR inv ag: inverse agonists of MOR-DOR heterodimerization, primary screen, cell-based, luminescence; Mu-type opioid receptor (Homo sapiens) + Delta-type opioid receptor (Homo sapiens), …; cell-based MOR-DOR heterodimer luminescence, inverse agonism; inhibition, % at 9.3 µM; actives 0.21% (n = 340,000); AID 504357, 2011; in the data active = inhibition above about 22%, passing the limit was not always enough;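 also: 0% = cells with DMSO and 100% = wells without cells with DMSO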
Target sequence (P35372 whole entry, looked up): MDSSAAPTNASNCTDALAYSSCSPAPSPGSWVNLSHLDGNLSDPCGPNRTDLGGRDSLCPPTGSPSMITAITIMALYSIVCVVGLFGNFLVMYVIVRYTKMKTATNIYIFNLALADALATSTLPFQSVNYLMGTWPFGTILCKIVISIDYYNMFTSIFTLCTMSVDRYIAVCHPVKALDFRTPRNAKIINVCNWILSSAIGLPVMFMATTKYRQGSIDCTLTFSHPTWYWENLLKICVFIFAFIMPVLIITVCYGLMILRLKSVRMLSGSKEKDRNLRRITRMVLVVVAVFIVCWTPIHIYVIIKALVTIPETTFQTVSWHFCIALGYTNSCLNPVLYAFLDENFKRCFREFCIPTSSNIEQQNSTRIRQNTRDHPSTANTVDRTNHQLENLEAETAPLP
Target sequence (P41143 whole entry, looked up): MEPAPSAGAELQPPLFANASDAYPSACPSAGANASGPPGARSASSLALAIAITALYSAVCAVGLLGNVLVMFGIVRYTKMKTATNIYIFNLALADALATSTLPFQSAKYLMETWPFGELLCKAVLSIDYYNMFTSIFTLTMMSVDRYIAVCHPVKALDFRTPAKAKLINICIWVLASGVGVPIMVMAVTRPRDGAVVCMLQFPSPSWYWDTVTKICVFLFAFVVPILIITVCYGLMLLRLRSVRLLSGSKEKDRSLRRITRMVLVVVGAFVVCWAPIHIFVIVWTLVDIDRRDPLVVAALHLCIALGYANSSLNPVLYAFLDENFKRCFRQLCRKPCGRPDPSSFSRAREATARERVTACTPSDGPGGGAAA
HTR5A ag ctr: HTR5A agonists in luminescence cell assay, primary screen, counter-screen for OPRM1-OPRD1 heterodimer agonist project, full-deck HTS | 5-hydroxytryptamine receptor 5A (Homo sapiens), P47898 | cell-based | activation, % at 9.3 µM | actives 0.61% (n = 340,000); in the data active = activation mostly above about 9.5%, no sharp cut-off; inactive = mostly below about 7.6%;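 also: 0% = cells with vehicle only and 100% = reference agonist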
MOR-DOR ag: agonists of OPRM1-OPRD1 heterodimerization, primary screen, cell-based, luminescence; Mu-type opioid receptor (Homo sapiens) + Delta-type opioid receptor (Homo sapiens), …; activation, % at 9.3 µM; actives 0.3% (n = 340,000); AID 504326, 2011; cells; in the data active = activation above about 18%;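 also: 0% = vehicle-treated cells and 100% = reference agonist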
MIN6 prolif: inducers of MIN6 beta-cell proliferation, primary screen, ATP luminescence, uHTS; MIN6 cells proliferation, ATPlite luminescence, 48 h; cells starved in 0.2% serum; 100% = growth in 10% serum; proliferation, % at 10 µM; actives 0.29% (n = 330,000);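 active = compounds whose signal lies at least 3.5 SD above the mean of all wells on their plate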;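 also: 0% = DMSO-treated cells in low-serum medium and 100% = 10% serum control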
VATPase regulator: yeast V-ATPase proton pumping modulators, confirmation, S. cerevisiae, pH-sensitive GFP, second cherry-pick; AID 602197, 2012; S. cerevisiae pHLuorin cytosolic pH, V-ATPase proton transport; response, % at 10 µM; shares compounds with V-ATPase pH; actives 2% (n = 980); in the data active = response above about 24%;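 also: plate controls were vehicle wells for no effect and positive control wells for full effect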
Active calls of the source: *; . = not tested or not shown. This is a sample that favours compounds with a hit; in the whole collection about 1.7% have one here.

SMILES | HTR5A inv ctr | V-ATPase pH | MOR-DOR inv ag | HTR5A ag ctr | MOR-DOR ag | MIN6 prolif | VATPase regulator
Cc1ccc(-c2nn3nnnc3c3ccccc23)cc1C | -13.0 | 7.7* | -19.5 | 4.3 | 3.9 | 1.1 | -1.9
Clc1ccc(CSC2=NCCCN2)cc1Cl | -10.0 | 1.6 | 11.8 | 1.9 | -2.0 | -0.8 | -0.5
CC1=C(C(=O)N(C)C)CC(CC(=O)NC2CCCCC2)C(=O)N1Cc1ccccc1 (stereo not drawn) | . | -1.3 | . | . | . | . | .
Cc1csc2c(SCC(=O)NNC(=O)C(Cl)Cl)ncnc12 | . | 12.0* | . | . | . | -0.7 | -4.4
Cc1ccc(-c2nn3cnnc3c3ccccc23)cc1C | -9.1 | -1.4 | 7.3 | 3.2 | -1.4 | -2.6 | .
Cc1ccccc1C(=O)NC(=S)Nc1ccc(S(=O)(=O)N2CCOCC2)cc1 | 3.4 | 9.5* | 3.3 | -1.2 | -0.6 | 4.5 | -2.8
O=C(CSc1ncccn1)NCC1CCCO1 (stereo not drawn) | 14.2 | 1.8 | 7.7 | -5.9 | -1.5 | 5.9 | .
O=C1NC2(CCCCC2)C(=O)N1c1ccccc1 | -3.4 | 0.5 | 12.2 | 2.8 | -1.9 | 0.0 | .
CC1CC(CCC(=O)NC(=S)Nc2ccc(Cl)cn2)C(=O)O1 (stereo not drawn) | 19.4 | -6.1 | -4.0 | -6.8 | 0.6 | -0.3 | .
C[C@@H](OC(=O)c1[nH]cnc1C(=O)NCc1ccc(CNC(=O)OC(C)(C)C)cc1)c1ccccc1 | 10.7 | -0.2 | -1.7 | -4.2 | 0.3 | -5.4 | .
CCCNC(=O)COC(=O)CCC(=O)c1ccc(F)cc1 | 3.0 | -7.6 | 10.1 | -0.9 | -1.9 | -3.1 | -1.2
CCc1ccccc1N(CC(=O)Nc1cccnc1)S(=O)(=O)c1ccccc1 | -10.2 | -1.9 | 5.2 | 1.8 | -1.0 | -1.4 | .
COC(=O)c1cc(Br)c(=O)n(-c2cc(C)on2)c1 | 2.5 | 8.0* | 1.9 | -0.7 | -0.4 | -0.9 | -2.5
COc1ccc(C2/C=C\CN(C(=O)Nc3ccccc3)CC(=O)N2Cc2ccc(F)cc2)cc1 (stereo not drawn) | 8.1 | -4.2 | 6.6 | -1.1 | -1.2 | -2.4 | .
Cc1cccc(NC(=S)NCc2ccccc2Cl)c1C | 11.9 | -3.0 | 11.8 | -3.2 | -2.5 | -5.2 | .
Cc1ccc(CSCC(=O)N2CCN(c3ccc(F)cc3)CC2)cc1 | 12.5 | 11.8* | -29.7 | -4.9 | 5.4 | -1.5 | -0.2
O=C(CCC(=O)c1ccc(F)cc1)Nc1cc(Cl)cc(Cl)c1 | -9.0 | -1.3 | -13.2 | -4.1 | 2.3 | -0.4 | 1.1
CCCCNC(=O)COC(=O)CCC(=O)c1ccc(F)cc1 | -9.5 | 2.5 | 6.2 | 2.7 | -1.1 | -1.3 | 2.4
CCN(CC)c1ccc(/C=N/NC(=S)NCc2ccc(OC)cc2)cc1 | 15.9 | -2.7 | 16.3 | -0.9 | -3.3 | -5.8 | .
Cc1oc(C(C)(C)C)cc1C(=O)Nc1cccc(/C=C\C(=O)O)c1 | 7.5 | 13.8* | 8.0 | -2.4 | -1.5 | 0.0 | -3.9
O=C(NC12CC3CC(CC(C3)C1)C2)c1cc(F)c(F)c(F)c1F | 8.6 | -4.8 | -17.0 | -2.4 | 3.6 | -3.3 | .
CCCNC(=S)Nc1c(C)n(C)n(-c2ccccc2)c1=O | 2.5 | 1.4 | 5.8 | -1.0 | -1.1 | -3.1 | .
O=C(Cc1n[nH]c(=O)c2ccccc12)OCC(=O)c1ccc2c(c1)OCCO2 | -12.2 | 12.1* | 4.0 | 4.3 | -0.7 | -5.1 | -1.5
CCc1nc(SCC(=O)Nc2nccs2)c2oc3ccccc3c2n1 | 10.5 | 10.1* | -8.8 | -4.1 | 1.8 | -1.4 | -1.4
COC(=O)c1ccc(OC(=O)c2cccnc2SC)cc1 | -14.9 | -0.9 | -19.5 | 1.5 | 2.4 | -0.9 | .
SMILES | HTR5A inv ctr | V-ATPase pH | MOR-DOR inv ag | HTR5A ag ctr | MOR-DOR ag | MIN6 prolif | VATPase regulator
CCCCCn1nc(C(=O)N(CCOC)c2c(N)n(CCCC)c(=O)[nH]c2=O)c2ccccc2c1=O | 19.0 | 13.1* | 11.2 | -7.6 | -2.0 | 1.3 | -1.6
O=C(c1ccccc1)N1CCN(c2nc3ccc([N+](=O)[O-])cc3s2)CC1 | -1.1 | 15.5* | -0.9 | 2.9 | 0.2 | -3.6 | -2.7
CN1CCCC(OC(=O)c2ccccc2F)C1 (stereo not drawn) | -13.1 | 9.4* | 1.7 | 3.6 | -0.4 | -1.7 | -2.4
OCCN(Cc1ccccc1)CC(O)COc1ccc2c(c1)OCO2 (stereo not drawn) | 1.4 | -2.6 | 10.1 | -0.4 | -1.7 | -1.2 | .
COc1ccc(C)cc1S(=O)(=O)N(C)CC(=O)NCc1ccccn1 | -5.5 | 7.1 | -10.7 | 1.9 | 1.3 | -6.0 | .
O=C(Nc1oc2ccc(Cl)cc2c(=O)c1-c1ccc(F)cc1)c1ccco1 | -8.0 | 0.9 | 10.7 | 2.1 | -2.1 | -2.1 | .
CCc1nn(C(C)C(=O)N(C)Cc2ccccc2)c(=O)c2cc3occc3n12 (stereo not drawn) | -4.2 | 12.3* | 2.0 | 6.9 | -0.4 | -2.8 | -1.1
O=C(CNC(=S)N(Cc1ccc(F)cc1)C1CCCCC1)NCCN1CCOCC1 | 8.7 | -2.8 | 7.4 | -3.1 | -1.6 | -2.9 | .
Cc1ccc(S(=O)(=O)N2CCC(c3nc4c(nnn4Cc4ccccc4)c(=O)[nH]3)CC2)cc1 | . | -2.1 | . | . | . | 1.0 | .
Cc1cccc(NC(=O)C2Cc3ccccc3O/C2=N\O)c1 (stereo not drawn) | 11.8 | -2.0 | 13.0 | -3.3 | -2.9 | 0.4 | .
c1ccc2c(CC3=NCCN3)cccc2c1 | -13.4 | -1.2 | 3.5 | 3.8 | -0.6 | -5.3 | .
CC(C)C[C@H](NC(=O)NCc1ccccc1Cl)C(=O)O | -28.8 | 0.4 | 7.8 | -2.4 | -1.5 | -0.5 | .
Cc1csc(SCC(=O)NC2CCC(C)CC2)n1 (stereo not drawn) | -9.5 | 7.5* | -36.0 | 3.1 | 5.6 | 1.5 | -6.5
C/C(=C/c1ccccc1)C(=O)N1CCC(C)CC1 | -18.3 | 11.2* | 4.2 | 6.6 | -0.8 | -2.7 | -1.8
C=CCn1c(O)c(N=NC(=O)OCC)c2ccccc21 | 13.9 | -0.3 | 3.3 | 2.2 | -0.6 | 0.0 | 4.6
COc1ccc(/C=C2\C(=O)NCC(=O)N2Cc2ccccc2)cc1 | 4.1 | 1.0 | -5.1 | 0.5 | 0.9 | -1.9 | .
CCCN(CCC)CC(O)COc1ccc2c(c1)OCO2 (stereo not drawn) | -6.8 | 8.9* | -5.9 | -0.9 | 1.1 | -1.7 | -4.2

Screening results deposited in PubChem BioAssay by several laboratories.
